# Test results reported in PubChem BioAssay AID1159580 (chemical genetic matrix, 2015).
# Where “and” joins values, the source holds several entries; their conditions need not be identical. Equal entries are not always repeated. Hit rate of the full screen: of about 5,500 compounds, about 2,000 (36%) were called active. Another 18% or so got no clear call; they are omitted. Rule as the data show it: active = normalized growth mostly below about 0.91 (no sharp cut-off); inconclusive = no clear call, values can overlap the other calls; inactive = mostly above about 0.92. The list shows a part of the results.
# Assay: chemical genetic growth profiling, strain panel (AID 1159580);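 also: tested at 20 µM; growth read once vehicle control cultures reached saturation at 30 °C; 1 = growth at the plate median or of vehicle wells; lower values mean less growth of the strain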
# Settings: S. cerevisiae deletion strains, growth OD
# [1] = locus YAR019C, strain CDC15, stronger effect = lower value
# [2] = locus YBL105C, strain PKC1, stronger effect = lower value
# [3] = locus YBR135W, strain CKS1, stronger effect = lower value
# [4] = locus YBR136W, strain MEC1, stronger effect = lower value
# [5] = locus YBR160W, strain CDC28, stronger effect = lower value
# [6] = locus YDL017W, strain CDC7, stronger effect = lower value
# [7] = locus YDL028C, strain MPS1, stronger effect = lower value
# [8] = locus YDL101C, strain DUN1, stronger effect = lower value
# [9] = locus YDL108W, strain KIN28, stronger effect = lower value
# [10] = locus YDL132W, strain cdc53, stronger effect = lower value
# [11] = locus YDL214C, strain PRR2, stronger effect = lower value
# [12] = locus YDR052C, strain DBF4, stronger effect = lower value
# [13] = locus YDR054C, strain cdc34, stronger effect = lower value
# [14] = locus YDR226W, strain ADK1, stronger effect = lower value
# [15] = locus YDR477W, strain SNF1, stronger effect = lower value
# [16] = locus YER123W, strain YCK3, stronger effect = lower value
# [17] = locus YER133W, strain GLC7, stronger effect = lower value
# [18] = locus YFL009W, strain cdc4, stronger effect = lower value
# [19] = locus YFL029C, strain CAK1, stronger effect = lower value
# [20] = locus YFR003C, strain YPI1, stronger effect = lower value
# [21] = locus YFR019W, strain FAB1, stronger effect = lower value
# [22] = locus YFR028C, strain CDC14, stronger effect = lower value
# [23] = locus YGR040W, strain KSS1, stronger effect = lower value
# [24] = locus YGR052W, strain FMP48, stronger effect = lower value
# [25] = locus YGR092W, strain DBF2, stronger effect = lower value
# [26] = locus YHR030C, strain SLT2, stronger effect = lower value
# [27] = locus YHR079C, strain IRE1, stronger effect = lower value
# [28] = locus YHR082C, strain KSP1, stronger effect = lower value
# [29] = locus YHR205W, strain SCH9, stronger effect = lower value
# [30] = locus YIL147C, strain SLN1, stronger effect = lower value
# [31] = locus YJL095W, strain BCK1, stronger effect = lower value
# [32] = locus YJL128C, strain PBS2, stronger effect = lower value
# [33] = locus YJL157C, strain FAR1, stronger effect = lower value
# [34] = locus YJR016C, strain ILV3, stronger effect = lower value
# [35] = locus YJR066W, strain TOR1 (second series), stronger effect = lower value
# [36] = locus YJR066W, strain TOR1, stronger effect = lower value
# [37] = locus YKL048C, strain ELM1, stronger effect = lower value
# [38] = locus YKL067W, strain YNK1, stronger effect = lower value
# [39] = locus YKL101W, strain HSL1, stronger effect = lower value
# [40] = locus YKL193C, strain SDS22, stronger effect = lower value
# [41] = locus YKL203C, strain TOR2, stronger effect = lower value
# [42] = locus YLR113W, strain HOG1, stronger effect = lower value
# [43] = locus YLR133W, strain CKI1, stronger effect = lower value
# [44] = locus YLR403W, strain SFP1, stronger effect = lower value
# [45] = locus YML070W, strain DAK1, stronger effect = lower value
# [46] = locus YMR001C, strain CDC5, stronger effect = lower value
# [47] = locus YMR205C, strain PFK2 (second series), stronger effect = lower value
# [48] = locus YMR277W, strain FCP1, stronger effect = lower value
# [49] = locus YNL006W, strain LST8, stronger effect = lower value
# [50] = locus YNL020C, strain ARK1, stronger effect = lower value
# [51] = locus YNL161W, strain CBK1, stronger effect = lower value
# [52] = locus YNL183C, strain NPR1, stronger effect = lower value
# [53] = locus YNL207W, strain RIO2, stronger effect = lower value
# [54] = locus YNL222W, strain SSU72, stronger effect = lower value
# [55] = locus YNL307C, strain MCK1 (second series), stronger effect = lower value
# [56] = locus YOL078W, strain AVO1, stronger effect = lower value
# [57] = locus YOL136C, strain PFK27, stronger effect = lower value
# [58] = locus YOR061W, strain CKA2, stronger effect = lower value
# [59] = locus YOR119C, strain RIO1, stronger effect = lower value
# [60] = locus YOR231W, strain MKK1, stronger effect = lower value
# [61] = locus YOR329C, strain SCD5, stronger effect = lower value
# [62] = locus YPL031C, strain PHO85, stronger effect = lower value
# [63] = locus YPL153C, strain RAD53, stronger effect = lower value
# [64] = locus YPL204W, strain HRR25, stronger effect = lower value
# [65] = locus YPL209C, strain IPL1, stronger effect = lower value
# [66] = locus YPL256C, strain CLN2, stronger effect = lower value
# [67] = locus YPR025C, strain CCL1, stronger effect = lower value
# [68] = locus YPR106W, strain ISR1, stronger effect = lower value
# [69] = locus YPR111W, strain DBF20, stronger effect = lower value
# [70] = strain NNK1, stronger effect = lower value
# [71] = strain TSCII, stronger effect = lower value
structure (smiles),measurement,setting,value
CC(NC(=S)Nc1ccc(Oc2ccc(Cl)cc2)cc1)c1ccccc1 (stereo not drawn),normalized growth,"locus YAL013W, strain DEP1, stronger effect = lower value",0.973 (inactive)
same,normalized growth,[1],0.952 (inactive)
same,normalized growth,[2],0.965 (inactive)
same,normalized growth,[3],0.956 (inactive)
same,normalized growth,[4],0.968 (inactive)
same,normalized growth,[5],0.976 (inactive)
same,normalized growth,"locus YBR229C, strain ROT2, stronger effect = lower value",0.983 (inactive)
same,normalized growth,"locus YCL061C, strain MRC1, stronger effect = lower value",0.983 (inactive)
same,normalized growth,[6],0.979 (inactive)
same,normalized growth,[7],0.971 (inactive)
same,normalized growth,[8],0.978 (inactive) and 0.974 (inactive)
same,normalized growth,[9],0.965 (inactive)
same,normalized growth,[10],0.964 (inactive)
same,normalized growth,[11],0.94 (inactive)
same,normalized growth,[12],0.955 (inactive)
same,normalized growth,[13],0.965 (inactive)
same,normalized growth,"locus YDR150W, strain NUM1, stronger effect = lower value",0.97 (inactive)
same,normalized growth,[14],0.953 (inactive)
same,normalized growth,[15],0.937 (inactive)
same,normalized growth,"locus YEL061C, strain CIN8, stronger effect = lower value",0.961 (inactive)
same,normalized growth,[16],0.909 (inactive)
same,normalized growth,[17],0.941 (inactive)
same,normalized growth,[18],0.958 (inactive)
same,normalized growth,[19],0.941 (inactive)
same,normalized growth,[20],0.961 (inactive)
same,normalized growth,[21],0.96 (inactive)
same,normalized growth,[22],0.946 (inactive)
same,normalized growth,[23],0.922 (inactive)
same,normalized growth,[24],1.08 (inactive)
same,normalized growth,"locus YGR078C, strain PAC10, stronger effect = lower value",0.995 (inactive)
same,normalized growth,[25],0.947 (inactive)
same,normalized growth,"locus YGR229C, strain SMI1, stronger effect = lower value",0.975 (inactive)
same,normalized growth,[26],0.924 (inactive) and 0.84 (active)
same,normalized growth,[27],0.97 (inactive)
same,normalized growth,[28],1.02 (inactive)
same,normalized growth,"locus YHR087W, strain rtc3, stronger effect = lower value",0.988 (inactive)
same,normalized growth,[29],0.954 (inactive)
same,normalized growth,[30],0.96 (inactive)
same,normalized growth,[31],0.932 (inactive)
same,normalized growth,[32],0.918 (inactive)
same,normalized growth,[33],0.927 (inactive)
same,normalized growth,"locus YJL187C, strain SWE1, stronger effect = lower value",0.987 (inactive)
same,normalized growth,[34],0.961 (inactive)
same,normalized growth,"locus YJR043C, strain POL32, stronger effect = lower value",0.998 (inactive)
same,normalized growth,[35],0.933 (inactive)
same,normalized growth,[36],0.981 (inactive)
same,normalized growth,"locus YJR075W, strain HOC1, stronger effect = lower value",1.01 (inactive)
same,normalized growth,[37],0.965 (inactive)
same,normalized growth,[38],0.916 (inactive)
same,normalized growth,[39],0.949 (inactive)
same,normalized growth,[40],0.958 (inactive)
same,normalized growth,[41],1.01 (inactive)
same,normalized growth,"locus YLR039C, strain RIC1, stronger effect = lower value",0.78 (active)
same,normalized growth,"locus YLR058C, strain SHM2 (second series), stronger effect = lower value",0.988 (inactive)
same,normalized growth,"locus YLR085C, strain ARP6, stronger effect = lower value",0.875 (inactive)
same,normalized growth,[42],0.923 (inactive)
same,normalized growth,[43],0.932 (inactive)
same,normalized growth,"locus YLR262C, strain YPT6, stronger effect = lower value",0.871 (inactive)
same,normalized growth,[44],0.962 (inactive)
same,normalized growth,[45],0.924 (inactive)
same,normalized growth,"locus YML094W, strain GIM5, stronger effect = lower value",0.905 (inactive)
same,normalized growth,[46],0.968 (inactive)
same,normalized growth,[47],0.951 (inactive)
same,normalized growth,"locus YMR219W, strain ESC1, stronger effect = lower value",0.99 (inactive)
same,normalized growth,"locus YMR263W, strain SAP30, stronger effect = lower value",0.971 (inactive)
same,normalized growth,[48],0.96 (inactive)
same,normalized growth,[49],0.965 (inactive)
same,normalized growth,[50],0.911 (inactive)
same,normalized growth,"locus YNL128W, strain TEP1, stronger effect = lower value",0.964 (inactive)
same,normalized growth,"locus YNL153C, strain GIM3, stronger effect = lower value",0.985 (inactive)
same,normalized growth,[51],0.973 (inactive)
same,normalized growth,[52],0.955 (inactive)
same,normalized growth,[53],0.959 (inactive)
same,normalized growth,[54],0.965 (inactive)
same,normalized growth,"locus YNL298W, strain CLA4 (second series), stronger effect = lower value",0.918 (inactive)
same,normalized growth,[55],0.906 (inactive)
same,normalized growth,"locus YNL322C, strain KRE1, stronger effect = lower value",1 (inactive)
same,normalized growth,"locus YNR030W, strain Alg12, stronger effect = lower value",0.944 (inactive)
same,normalized growth,[56],0.954 (inactive)
same,normalized growth,[57],0.929 (inactive)
same,normalized growth,[58],0.941 (inactive)
same,normalized growth,[59],1.04 (inactive)
same,normalized growth,[60],1.01 (inactive)
same,normalized growth,[61],0.976 (inactive)
same,normalized growth,[62],0.93 (inactive)
same,normalized growth,"locus YPL055C, strain LGE1, stronger effect = lower value",0.905 (inactive)
same,normalized growth,[63],0.937 (inactive)
same,normalized growth,[64],0.899 (inactive)
same,normalized growth,[65],0.967 (inactive)
same,normalized growth,"locus YPL241C, strain CIN2, stronger effect = lower value",0.93 (inactive)
same,normalized growth,[66],0.915 (inactive)
same,normalized growth,[67],0.961 (inactive)
same,normalized growth,[68],0.949 (inactive)
same,normalized growth,[69],1.01 (inactive)
same,normalized growth,"locus YPR135W, strain CTF4, stronger effect = lower value",0.97 (inactive)
same,normalized growth,[70],0.964 (inactive)
same,normalized growth,[71],0.954 (inactive)
CC(Oc1ccc(Cl)cc1Cl)C(=O)NNC(=S)Nc1ccccc1 (stereo not drawn),normalized growth,[1],0.983 (inactive)
same,normalized growth,[2],0.978 (inactive)
same,normalized growth,[3],0.982 (inactive)
same,normalized growth,[4],0.98 (inactive)
same,normalized growth,[5],0.975 (inactive)
same,normalized growth,[6],0.986 (inactive)
same,normalized growth,[7],0.977 (inactive)
same,normalized growth,[8],0.973 (inactive)
same,normalized growth,[9],0.959 (inactive)
same,normalized growth,[10],0.968 (inactive)
same,normalized growth,[11],0.984 (inactive)
same,normalized growth,[12],0.991 (inactive)
same,normalized growth,[13],0.982 (inactive)
same,normalized growth,[14],0.981 (inactive)
same,normalized growth,[15],0.994 (inactive)
same,normalized growth,[16],0.983 (inactive)
same,normalized growth,[17],0.966 (inactive)
same,normalized growth,[18],0.976 (inactive)
same,normalized growth,[19],0.981 (inactive)
same,normalized growth,[20],0.981 (inactive)
same,normalized growth,[21],0.964 (inactive)
same,normalized growth,[22],0.974 (inactive)
same,normalized growth,[23],0.965 (inactive)
same,normalized growth,[24],0.982 (inactive)
same,normalized growth,[25],0.905 (inactive)
same,normalized growth,[26],0.974 (inactive)
same,normalized growth,[27],1.01 (inactive)
same,normalized growth,[28],1.03 (inactive)
same,normalized growth,[29],0.906 (inactive)
same,normalized growth,[30],0.97 (inactive)
same,normalized growth,[31],0.927 (inactive)
same,normalized growth,[32],0.943 (inactive)
same,normalized growth,[33],0.973 (inactive)
same,normalized growth,[34],0.971 (inactive)
same,normalized growth,[35],0.94 (inactive)
same,normalized growth,[36],1.01 (inactive)
same,normalized growth,[37],0.974 (inactive)
same,normalized growth,[38],0.966 (inactive)
same,normalized growth,[39],0.957 (inactive)
same,normalized growth,[40],0.977 (inactive)
same,normalized growth,[41],1.02 (inactive)
same,normalized growth,[42],0.981 (inactive)
same,normalized growth,[43],0.959 (inactive)
same,normalized growth,[44],0.908 (inactive)
same,normalized growth,[45],0.98 (inactive)
same,normalized growth,[46],0.981 (inactive)
same,normalized growth,[47],0.968 (inactive)
same,normalized growth,[48],0.98 (inactive)
same,normalized growth,[49],0.976 (inactive)
same,normalized growth,[50],0.954 (inactive)
same,normalized growth,[51],0.984 (inactive)
same,normalized growth,[52],1.01 (inactive)
same,normalized growth,[53],0.958 (inactive)
same,normalized growth,[54],0.973 (inactive)
same,normalized growth,[55],0.873 (inactive)
same,normalized growth,[56],0.972 (inactive)
same,normalized growth,[57],0.938 (inactive)
same,normalized growth,[58],0.968 (inactive)
same,normalized growth,[59],1.03 (inactive)
same,normalized growth,[60],0.993 (inactive)
same,normalized growth,[61],0.982 (inactive)
same,normalized growth,[62],0.995 (inactive)
same,normalized growth,[63],0.993 (inactive)
same,normalized growth,[64],0.944 (inactive)
same,normalized growth,[65],0.98 (inactive)
same,normalized growth,[66],1.12 (inactive)
same,normalized growth,[67],0.978 (inactive)
same,normalized growth,[68],0.977 (inactive)
same,normalized growth,[69],0.961 (inactive)
same,normalized growth,[70],0.973 (inactive)
same,normalized growth,[71],0.983 (inactive)
